# Measurements: ChEMBL document CHEMBL1961873, “Compounds: GSK PKIS; Assays: Nanosyn kinase panel” (2012)
# How the values were obtained:
# [1] = target: Sphingosine kinase 1 (Homo sapiens) (UniProt Q9NYA1); settings: at 1 µM;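 note: mean SPHK1 inhibition value reported from the GSK PKIS kinase panel screen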
# [2] = target: T1, Sphingosine kinase 2 (Homo sapiens) (UniProt Q9NRA0); settings: at 0.1 µM
# T1 sequence (whole entry): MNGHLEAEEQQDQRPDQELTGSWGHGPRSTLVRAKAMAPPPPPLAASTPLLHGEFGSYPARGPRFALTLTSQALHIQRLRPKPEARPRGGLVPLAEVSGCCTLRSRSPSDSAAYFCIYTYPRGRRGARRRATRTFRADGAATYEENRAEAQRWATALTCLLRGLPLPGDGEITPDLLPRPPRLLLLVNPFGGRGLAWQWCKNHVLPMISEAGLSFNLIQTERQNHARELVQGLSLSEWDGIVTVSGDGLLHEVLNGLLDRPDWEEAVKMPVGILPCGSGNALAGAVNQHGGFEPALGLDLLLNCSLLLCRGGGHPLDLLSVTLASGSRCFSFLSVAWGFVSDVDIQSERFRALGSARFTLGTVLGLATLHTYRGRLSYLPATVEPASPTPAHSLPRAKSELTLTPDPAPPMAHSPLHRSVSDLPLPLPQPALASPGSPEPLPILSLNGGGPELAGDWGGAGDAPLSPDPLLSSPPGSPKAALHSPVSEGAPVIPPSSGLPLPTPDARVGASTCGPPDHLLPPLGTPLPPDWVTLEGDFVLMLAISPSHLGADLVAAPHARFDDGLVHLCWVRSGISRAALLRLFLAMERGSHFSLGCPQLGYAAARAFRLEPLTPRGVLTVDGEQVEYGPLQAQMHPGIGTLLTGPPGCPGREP
# [3] = target: T1, Sphingosine kinase 2 (Homo sapiens); settings: at 1 µM
# [4] = target: Casein kinase II subunit alpha (Homo sapiens) (UniProt P68400); settings: at 0.1 µM
# [5] = target: Casein kinase II subunit alpha (Homo sapiens) (UniProt P68400); settings: at 1 µM
# [6] = target: T2, Inhibitor of nuclear factor kappa-B kinase subunit alpha (Homo sapiens) (UniProt O15111); settings: at 0.1 µM
# T2 sequence (whole entry): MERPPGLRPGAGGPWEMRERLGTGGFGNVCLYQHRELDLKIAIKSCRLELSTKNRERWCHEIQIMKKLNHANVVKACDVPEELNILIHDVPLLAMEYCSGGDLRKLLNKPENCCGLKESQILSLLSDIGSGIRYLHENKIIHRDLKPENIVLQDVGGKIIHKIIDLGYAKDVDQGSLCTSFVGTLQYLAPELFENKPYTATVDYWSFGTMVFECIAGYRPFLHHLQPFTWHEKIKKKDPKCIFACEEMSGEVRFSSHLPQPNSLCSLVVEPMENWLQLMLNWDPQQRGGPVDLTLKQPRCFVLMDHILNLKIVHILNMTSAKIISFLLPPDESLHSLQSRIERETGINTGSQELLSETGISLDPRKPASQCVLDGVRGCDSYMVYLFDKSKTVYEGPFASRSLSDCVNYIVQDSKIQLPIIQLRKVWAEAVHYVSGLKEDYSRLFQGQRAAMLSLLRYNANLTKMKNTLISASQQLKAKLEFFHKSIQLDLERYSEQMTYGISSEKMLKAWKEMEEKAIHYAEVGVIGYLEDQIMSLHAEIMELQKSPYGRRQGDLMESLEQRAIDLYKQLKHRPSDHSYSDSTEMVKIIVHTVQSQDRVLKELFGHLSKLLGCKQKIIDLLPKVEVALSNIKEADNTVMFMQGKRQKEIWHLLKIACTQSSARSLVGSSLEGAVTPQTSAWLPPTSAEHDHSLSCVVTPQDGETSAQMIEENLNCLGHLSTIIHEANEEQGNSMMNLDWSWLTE
# [7] = target: T2, Inhibitor of nuclear factor kappa-B kinase subunit alpha (Homo sapiens); settings: at 1 µM
# [8] = target: T3, Inhibitor of nuclear factor kappa-B kinase subunit beta (Homo sapiens) (UniProt O14920); settings: at 0.1 µM
# T3 sequence (whole entry): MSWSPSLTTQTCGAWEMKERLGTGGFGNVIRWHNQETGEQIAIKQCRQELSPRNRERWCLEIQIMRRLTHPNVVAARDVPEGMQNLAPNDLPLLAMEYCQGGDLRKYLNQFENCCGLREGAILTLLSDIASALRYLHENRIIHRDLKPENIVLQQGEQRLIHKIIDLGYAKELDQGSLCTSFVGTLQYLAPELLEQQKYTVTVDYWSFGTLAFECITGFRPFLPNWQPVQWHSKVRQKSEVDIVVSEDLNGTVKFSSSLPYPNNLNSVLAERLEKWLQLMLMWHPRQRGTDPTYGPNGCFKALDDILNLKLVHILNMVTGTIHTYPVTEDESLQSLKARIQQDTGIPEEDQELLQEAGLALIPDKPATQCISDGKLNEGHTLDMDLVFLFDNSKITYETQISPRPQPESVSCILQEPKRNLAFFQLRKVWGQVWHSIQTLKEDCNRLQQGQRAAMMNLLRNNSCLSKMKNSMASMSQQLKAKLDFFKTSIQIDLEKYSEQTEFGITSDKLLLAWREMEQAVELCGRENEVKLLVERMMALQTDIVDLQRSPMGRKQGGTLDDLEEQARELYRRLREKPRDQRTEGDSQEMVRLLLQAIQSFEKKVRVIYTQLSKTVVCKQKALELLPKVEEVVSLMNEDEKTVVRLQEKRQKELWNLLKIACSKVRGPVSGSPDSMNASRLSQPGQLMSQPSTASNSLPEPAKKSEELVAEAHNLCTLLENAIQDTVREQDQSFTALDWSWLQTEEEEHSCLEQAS
# [9] = target: T3, Inhibitor of nuclear factor kappa-B kinase subunit beta (Homo sapiens); settings: at 1 µM
# [10] = target: T4, Inhibitor of nuclear factor kappa-B kinase subunit epsilon (Homo sapiens) (UniProt Q14164); settings: at 0.1 µM
# T4 sequence (whole entry): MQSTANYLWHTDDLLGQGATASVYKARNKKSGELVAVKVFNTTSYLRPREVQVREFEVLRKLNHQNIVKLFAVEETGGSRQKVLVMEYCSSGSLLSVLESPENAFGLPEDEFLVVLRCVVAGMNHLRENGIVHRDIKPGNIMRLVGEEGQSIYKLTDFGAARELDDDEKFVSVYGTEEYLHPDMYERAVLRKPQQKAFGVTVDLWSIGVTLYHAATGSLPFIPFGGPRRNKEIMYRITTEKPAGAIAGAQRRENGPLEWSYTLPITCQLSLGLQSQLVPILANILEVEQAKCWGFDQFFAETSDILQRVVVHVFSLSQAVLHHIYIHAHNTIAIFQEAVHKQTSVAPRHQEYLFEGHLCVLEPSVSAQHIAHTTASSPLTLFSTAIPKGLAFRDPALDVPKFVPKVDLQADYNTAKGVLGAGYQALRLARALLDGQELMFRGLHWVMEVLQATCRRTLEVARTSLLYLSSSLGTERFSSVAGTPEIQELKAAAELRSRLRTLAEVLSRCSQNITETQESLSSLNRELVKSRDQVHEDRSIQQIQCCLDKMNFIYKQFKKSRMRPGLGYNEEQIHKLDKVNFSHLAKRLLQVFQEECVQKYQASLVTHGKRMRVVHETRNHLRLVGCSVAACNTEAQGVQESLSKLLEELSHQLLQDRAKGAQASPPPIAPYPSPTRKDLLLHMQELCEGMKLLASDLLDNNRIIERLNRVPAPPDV
# [11] = target: T4, Inhibitor of nuclear factor kappa-B kinase subunit epsilon (Homo sapiens); settings: at 1 µM
# [12] = target: T5, Serine/threonine-protein kinase Nek1 (Homo sapiens) (UniProt Q96PY6); settings: at 0.1 µM
# T5 sequence (whole entry): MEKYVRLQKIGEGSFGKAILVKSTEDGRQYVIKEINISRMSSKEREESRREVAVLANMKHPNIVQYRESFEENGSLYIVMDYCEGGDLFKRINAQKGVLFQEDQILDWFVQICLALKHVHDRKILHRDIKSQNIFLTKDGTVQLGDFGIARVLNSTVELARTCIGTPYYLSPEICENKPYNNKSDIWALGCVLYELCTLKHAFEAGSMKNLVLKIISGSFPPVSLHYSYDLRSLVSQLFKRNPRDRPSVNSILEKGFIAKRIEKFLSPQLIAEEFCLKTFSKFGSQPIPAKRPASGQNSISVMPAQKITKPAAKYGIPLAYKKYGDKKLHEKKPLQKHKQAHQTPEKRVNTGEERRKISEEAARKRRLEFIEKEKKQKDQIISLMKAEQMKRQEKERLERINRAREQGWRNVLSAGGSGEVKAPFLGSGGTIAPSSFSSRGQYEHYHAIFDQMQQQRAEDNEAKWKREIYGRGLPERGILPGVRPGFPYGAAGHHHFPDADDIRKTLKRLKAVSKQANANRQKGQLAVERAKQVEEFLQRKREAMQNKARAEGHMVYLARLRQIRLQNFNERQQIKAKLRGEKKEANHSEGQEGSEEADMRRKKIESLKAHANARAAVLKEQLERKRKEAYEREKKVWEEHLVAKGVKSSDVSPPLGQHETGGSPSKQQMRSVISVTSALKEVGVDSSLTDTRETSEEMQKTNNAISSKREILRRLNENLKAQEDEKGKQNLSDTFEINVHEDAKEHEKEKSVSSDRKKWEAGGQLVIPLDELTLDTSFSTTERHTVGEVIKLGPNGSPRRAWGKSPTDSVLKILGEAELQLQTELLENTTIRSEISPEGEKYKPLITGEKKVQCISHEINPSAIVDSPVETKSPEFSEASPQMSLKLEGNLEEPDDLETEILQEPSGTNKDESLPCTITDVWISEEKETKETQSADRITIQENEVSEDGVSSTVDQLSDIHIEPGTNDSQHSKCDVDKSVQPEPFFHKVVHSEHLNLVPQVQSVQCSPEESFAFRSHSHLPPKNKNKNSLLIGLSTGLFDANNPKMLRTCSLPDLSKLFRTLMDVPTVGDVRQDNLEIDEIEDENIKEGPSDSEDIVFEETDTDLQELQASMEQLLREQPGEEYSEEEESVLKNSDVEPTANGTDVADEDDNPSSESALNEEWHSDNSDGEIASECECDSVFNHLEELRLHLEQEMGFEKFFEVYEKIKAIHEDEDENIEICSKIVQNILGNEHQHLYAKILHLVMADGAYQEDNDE
# [13] = target: T5, Serine/threonine-protein kinase Nek1 (Homo sapiens); settings: at 1 µM
# [14] = target: T6, Serine/threonine-protein kinase Nek2 (Homo sapiens) (UniProt P51955); settings: at 0.1 µM
# T6 sequence (whole entry): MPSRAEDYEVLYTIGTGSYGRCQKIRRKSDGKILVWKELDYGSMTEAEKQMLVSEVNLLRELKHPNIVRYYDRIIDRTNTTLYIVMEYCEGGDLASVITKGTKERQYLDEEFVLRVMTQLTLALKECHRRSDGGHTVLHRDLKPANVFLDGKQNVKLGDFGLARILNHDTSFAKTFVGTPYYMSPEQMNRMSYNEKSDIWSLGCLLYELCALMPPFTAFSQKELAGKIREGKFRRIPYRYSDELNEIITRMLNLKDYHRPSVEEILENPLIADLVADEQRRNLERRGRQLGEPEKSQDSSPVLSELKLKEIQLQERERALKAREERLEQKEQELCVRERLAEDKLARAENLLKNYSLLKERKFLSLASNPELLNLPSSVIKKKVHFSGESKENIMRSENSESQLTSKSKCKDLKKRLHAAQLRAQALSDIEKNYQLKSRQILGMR
# [15] = target: T6, Serine/threonine-protein kinase Nek2 (Homo sapiens); settings: at 1 µM
# [16] = target: Serine/threonine-protein kinase Nek6 (Homo sapiens) (UniProt Q9HC98); settings: at 0.1 µM
# [17] = target: Serine/threonine-protein kinase Nek6 (Homo sapiens) (UniProt Q9HC98); settings: at 1 µM
# [18] = target: Serine/threonine-protein kinase Nek7 (Homo sapiens) (UniProt Q8TDX7); settings: at 0.1 µM
# [19] = target: Serine/threonine-protein kinase Nek7 (Homo sapiens) (UniProt Q8TDX7); settings: at 1 µM
# [20] = target: T7, Serine/threonine-protein kinase Nek9 (Homo sapiens) (UniProt Q8TD19); settings: at 0.1 µM;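 note: reported value is the mean percent inhibition of NEK9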
# T7 sequence (whole entry): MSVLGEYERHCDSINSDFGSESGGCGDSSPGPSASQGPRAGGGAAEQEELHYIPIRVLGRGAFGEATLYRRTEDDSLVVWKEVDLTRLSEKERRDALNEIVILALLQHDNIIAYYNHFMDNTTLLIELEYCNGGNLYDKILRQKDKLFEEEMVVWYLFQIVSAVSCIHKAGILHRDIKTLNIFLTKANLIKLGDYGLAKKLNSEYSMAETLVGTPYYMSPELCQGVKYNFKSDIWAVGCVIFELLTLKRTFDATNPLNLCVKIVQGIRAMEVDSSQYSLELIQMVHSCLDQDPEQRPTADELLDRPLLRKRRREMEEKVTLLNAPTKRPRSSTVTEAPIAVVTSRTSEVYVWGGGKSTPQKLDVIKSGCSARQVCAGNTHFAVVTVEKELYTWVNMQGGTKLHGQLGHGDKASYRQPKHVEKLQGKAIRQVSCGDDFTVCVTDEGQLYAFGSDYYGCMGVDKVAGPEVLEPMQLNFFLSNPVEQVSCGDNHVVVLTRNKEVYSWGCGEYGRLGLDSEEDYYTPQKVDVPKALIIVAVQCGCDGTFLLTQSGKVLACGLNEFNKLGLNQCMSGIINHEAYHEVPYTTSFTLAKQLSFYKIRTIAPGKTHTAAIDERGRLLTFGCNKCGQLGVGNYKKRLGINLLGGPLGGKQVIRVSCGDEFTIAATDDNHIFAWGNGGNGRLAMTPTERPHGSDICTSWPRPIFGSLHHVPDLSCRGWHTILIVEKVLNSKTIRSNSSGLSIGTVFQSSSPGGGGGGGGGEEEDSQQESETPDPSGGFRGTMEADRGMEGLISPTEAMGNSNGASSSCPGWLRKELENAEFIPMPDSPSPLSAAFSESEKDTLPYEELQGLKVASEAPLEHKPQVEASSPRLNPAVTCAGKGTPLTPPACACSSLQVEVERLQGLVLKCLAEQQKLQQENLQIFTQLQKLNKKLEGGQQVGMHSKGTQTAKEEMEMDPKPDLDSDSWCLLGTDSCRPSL
# Serine/threonine-protein kinase Nek7 (Homo sapiens), sequence (Q8TDX7 whole entry, looked up): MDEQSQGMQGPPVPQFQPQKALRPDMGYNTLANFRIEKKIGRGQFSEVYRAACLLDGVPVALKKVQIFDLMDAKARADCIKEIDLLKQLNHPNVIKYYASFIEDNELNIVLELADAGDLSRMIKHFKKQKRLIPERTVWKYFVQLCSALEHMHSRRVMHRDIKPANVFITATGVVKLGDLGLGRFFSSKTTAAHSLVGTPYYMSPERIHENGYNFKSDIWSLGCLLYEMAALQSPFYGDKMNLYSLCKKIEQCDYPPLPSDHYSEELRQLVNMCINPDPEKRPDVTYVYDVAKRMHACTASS
# Casein kinase II subunit alpha (Homo sapiens), sequence (P68400 whole entry, looked up): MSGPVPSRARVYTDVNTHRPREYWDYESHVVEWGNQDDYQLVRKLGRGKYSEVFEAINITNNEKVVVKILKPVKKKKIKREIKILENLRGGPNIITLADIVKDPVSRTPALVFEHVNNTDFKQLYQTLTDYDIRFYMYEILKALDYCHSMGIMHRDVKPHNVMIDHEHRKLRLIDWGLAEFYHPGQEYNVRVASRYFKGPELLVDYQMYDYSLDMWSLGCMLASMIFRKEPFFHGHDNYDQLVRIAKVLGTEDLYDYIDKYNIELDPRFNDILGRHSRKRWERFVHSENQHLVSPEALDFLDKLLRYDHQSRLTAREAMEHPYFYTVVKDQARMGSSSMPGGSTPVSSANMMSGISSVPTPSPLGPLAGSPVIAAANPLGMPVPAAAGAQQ
# Serine/threonine-protein kinase Nek6 (Homo sapiens), sequence (Q9HC98 whole entry): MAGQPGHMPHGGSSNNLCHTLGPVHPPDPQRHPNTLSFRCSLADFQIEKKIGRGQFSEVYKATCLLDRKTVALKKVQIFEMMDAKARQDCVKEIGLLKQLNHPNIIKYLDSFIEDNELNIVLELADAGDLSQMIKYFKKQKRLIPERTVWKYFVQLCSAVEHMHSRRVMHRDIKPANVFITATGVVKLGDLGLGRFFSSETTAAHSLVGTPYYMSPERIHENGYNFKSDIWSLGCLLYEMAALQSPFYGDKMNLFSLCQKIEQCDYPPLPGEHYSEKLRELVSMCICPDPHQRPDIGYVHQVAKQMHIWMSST
# Sphingosine kinase 1 (Homo sapiens), sequence (Q9NYA1 whole entry): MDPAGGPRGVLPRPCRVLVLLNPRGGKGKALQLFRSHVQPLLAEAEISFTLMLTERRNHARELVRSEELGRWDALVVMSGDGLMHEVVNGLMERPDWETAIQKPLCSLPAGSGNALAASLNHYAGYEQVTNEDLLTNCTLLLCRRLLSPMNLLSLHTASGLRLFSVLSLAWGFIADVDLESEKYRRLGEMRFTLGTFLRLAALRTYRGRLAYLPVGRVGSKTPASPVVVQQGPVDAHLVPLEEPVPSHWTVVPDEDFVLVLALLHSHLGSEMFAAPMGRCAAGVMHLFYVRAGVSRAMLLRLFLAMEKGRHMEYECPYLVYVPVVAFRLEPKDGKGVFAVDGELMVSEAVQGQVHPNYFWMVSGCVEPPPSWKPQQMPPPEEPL
smiles,measurement,setting,value
CCN1CCC(CC(=O)Nc2n[nH]c3nc(-c4cccs4)c(Br)cc23)CC1,inhibition,[1],1.53%
same,inhibition,[2],-0.06%
same,inhibition,[3],-0.11%
same,inhibition,[4],1.1%
same,inhibition,[5],4.38%
same,inhibition,[6],4.35%
same,inhibition,[7],5.49%
same,inhibition,[8],-1.36%
same,inhibition,[9],-2.71%
same,inhibition,[10],-5.79%
same,inhibition,[11],-3.61%
same,inhibition,[12],-1.51%
same,inhibition,[13],0.77%
same,inhibition,[14],-1.87%
same,inhibition,[15],-2.3%
same,inhibition,[16],-1.1%
same,inhibition,[17],-2.19%
same,inhibition,[18],0.31%
same,inhibition,[19],-4.11%
same,inhibition,[20],0.24%
